Results on 1 sequence are retold here after publication PMC7862700, “An all-to-all approach to the identification of sequence-specific readers for epigenetic DNA modifications on cytosine”.

Common to all, as to assay: DAPPL (digital affinity profiling via proximity ligation, sequencing); 10 mM Tris-HCl pH 7.5, 50 mM NaCl, 1 mM DTT, 4% glycerol, room temperature, 30 min; GST-TFs on glutathione beads, 16-mer random dsDNA library, 0.1% formaldehyde crosslink after washing; high values mean tight binding
One experiment deals with T1, FLI1 (Homo sapiens, UniProt Q01543 1-452).
T1 sequence: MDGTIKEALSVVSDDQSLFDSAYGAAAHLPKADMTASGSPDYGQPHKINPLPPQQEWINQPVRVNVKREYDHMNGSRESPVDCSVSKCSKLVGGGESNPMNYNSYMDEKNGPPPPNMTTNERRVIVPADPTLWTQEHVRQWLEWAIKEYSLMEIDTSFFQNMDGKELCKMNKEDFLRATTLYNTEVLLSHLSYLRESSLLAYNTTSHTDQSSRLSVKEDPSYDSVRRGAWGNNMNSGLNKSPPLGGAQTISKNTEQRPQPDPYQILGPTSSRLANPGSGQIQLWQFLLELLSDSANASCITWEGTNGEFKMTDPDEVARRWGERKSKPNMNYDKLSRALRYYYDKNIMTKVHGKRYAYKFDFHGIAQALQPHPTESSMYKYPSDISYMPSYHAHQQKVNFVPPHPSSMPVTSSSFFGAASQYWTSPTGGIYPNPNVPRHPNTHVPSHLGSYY
Conditions: protein: recombinant; tags: N-terminal GST; dsDNA, one strand shown. A digest of the protocol: (§1)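 Pools of DNA-barcoded human transcription factors, expressed in yeast as GST fusions on glutathione beads and combined with a tag-only sample, were incubated with 200 nmole of a 16-mer random double-stranded DNA library. Incubation took 30 min at room temperature in Tris/NaCl/DTT/glycerol buffer and was followed by washing, 0.1% formaldehyde crosslinking, proximity ligation (BsaI/T4 ligase, 1 h, 37 °C), PCR amplification and sequencing on an Illumina NextSeq500. Binding signal is the ratio of a hexamer's read frequency for a factor to its frequency for the tag-only sample.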

Another experiment has as its target T2, ELK1 (Homo sapiens, UniProt P19419 1-428).
T2 sequence: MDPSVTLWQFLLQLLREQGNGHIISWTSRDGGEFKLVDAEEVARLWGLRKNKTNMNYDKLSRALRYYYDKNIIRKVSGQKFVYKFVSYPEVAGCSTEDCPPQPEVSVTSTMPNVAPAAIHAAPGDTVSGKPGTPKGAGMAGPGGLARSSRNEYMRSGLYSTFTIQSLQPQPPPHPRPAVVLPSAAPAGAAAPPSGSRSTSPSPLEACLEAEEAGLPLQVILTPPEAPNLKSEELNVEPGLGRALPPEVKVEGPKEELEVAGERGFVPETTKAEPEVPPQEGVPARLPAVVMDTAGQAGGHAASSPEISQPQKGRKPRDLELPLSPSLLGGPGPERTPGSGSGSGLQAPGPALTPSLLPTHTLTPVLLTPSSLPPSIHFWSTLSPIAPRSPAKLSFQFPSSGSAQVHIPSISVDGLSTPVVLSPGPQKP
Conditions: protein: recombinant; tags: N-terminal GST; dsDNA, one strand shown. The essentials:
as §1

A further experiment addresses T3, GABPA (Homo sapiens, UniProt Q06546 1-454).
T3 sequence: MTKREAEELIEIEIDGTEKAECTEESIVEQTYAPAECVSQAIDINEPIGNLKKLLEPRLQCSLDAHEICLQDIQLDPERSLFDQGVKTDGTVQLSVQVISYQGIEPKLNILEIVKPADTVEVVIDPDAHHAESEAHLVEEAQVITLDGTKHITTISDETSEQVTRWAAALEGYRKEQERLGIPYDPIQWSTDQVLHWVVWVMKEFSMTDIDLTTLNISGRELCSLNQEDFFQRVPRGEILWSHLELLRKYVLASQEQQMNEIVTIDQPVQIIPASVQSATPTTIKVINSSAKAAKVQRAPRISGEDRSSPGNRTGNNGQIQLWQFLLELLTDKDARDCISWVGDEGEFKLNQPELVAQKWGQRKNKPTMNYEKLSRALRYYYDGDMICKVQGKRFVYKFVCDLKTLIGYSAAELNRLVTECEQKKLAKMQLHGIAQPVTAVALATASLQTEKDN
The conditions noted are these: protein: recombinant; tags: N-terminal GST; dsDNA, one strand shown. A digest of the protocol: as §1

Another experiment concerns the target T4, ERG (Homo sapiens, UniProt P11308 1-479).
T4 sequence: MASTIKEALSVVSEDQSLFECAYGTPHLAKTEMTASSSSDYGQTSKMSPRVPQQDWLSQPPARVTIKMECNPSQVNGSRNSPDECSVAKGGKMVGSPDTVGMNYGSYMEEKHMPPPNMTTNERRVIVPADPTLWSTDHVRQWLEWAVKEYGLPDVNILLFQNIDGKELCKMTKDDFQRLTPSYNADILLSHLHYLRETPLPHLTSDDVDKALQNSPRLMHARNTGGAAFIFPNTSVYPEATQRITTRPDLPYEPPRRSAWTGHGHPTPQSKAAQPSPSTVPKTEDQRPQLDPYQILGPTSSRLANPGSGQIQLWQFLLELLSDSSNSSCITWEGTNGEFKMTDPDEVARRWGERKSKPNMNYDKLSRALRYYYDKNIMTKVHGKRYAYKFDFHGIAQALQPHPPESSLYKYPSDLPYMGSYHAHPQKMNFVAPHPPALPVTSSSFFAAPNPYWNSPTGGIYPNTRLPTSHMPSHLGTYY
Conditions: protein: recombinant; tags: N-terminal GST; dsDNA, one strand shown. The essentials: as §1

The target in the next experiment is ELF1 (Homo sapiens, UniProt P32519 1-619). Conditions: protein: recombinant; tags: N-terminal GST; dsDNA, one strand shown. The essentials: as §1
ELF1, sequence (P32519 whole entry): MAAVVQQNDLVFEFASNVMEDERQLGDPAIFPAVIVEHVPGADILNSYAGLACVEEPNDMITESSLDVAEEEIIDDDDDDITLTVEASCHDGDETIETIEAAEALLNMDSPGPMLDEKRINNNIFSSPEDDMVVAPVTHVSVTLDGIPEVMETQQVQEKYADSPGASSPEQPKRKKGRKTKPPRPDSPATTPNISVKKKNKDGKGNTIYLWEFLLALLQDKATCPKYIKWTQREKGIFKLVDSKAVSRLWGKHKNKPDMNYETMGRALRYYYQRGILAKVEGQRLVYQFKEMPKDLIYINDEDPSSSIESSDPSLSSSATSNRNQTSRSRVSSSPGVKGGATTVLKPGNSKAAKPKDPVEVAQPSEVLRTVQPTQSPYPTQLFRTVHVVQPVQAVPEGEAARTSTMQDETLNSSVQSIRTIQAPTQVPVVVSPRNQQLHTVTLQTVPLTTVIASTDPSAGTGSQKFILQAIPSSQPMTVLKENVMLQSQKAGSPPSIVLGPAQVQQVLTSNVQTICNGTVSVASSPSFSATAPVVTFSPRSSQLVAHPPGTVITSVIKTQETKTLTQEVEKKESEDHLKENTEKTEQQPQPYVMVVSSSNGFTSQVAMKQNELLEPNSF
Another experiment has as its target T5, EHF (Homo sapiens, UniProt Q9NZC4 1-300).
T5 sequence: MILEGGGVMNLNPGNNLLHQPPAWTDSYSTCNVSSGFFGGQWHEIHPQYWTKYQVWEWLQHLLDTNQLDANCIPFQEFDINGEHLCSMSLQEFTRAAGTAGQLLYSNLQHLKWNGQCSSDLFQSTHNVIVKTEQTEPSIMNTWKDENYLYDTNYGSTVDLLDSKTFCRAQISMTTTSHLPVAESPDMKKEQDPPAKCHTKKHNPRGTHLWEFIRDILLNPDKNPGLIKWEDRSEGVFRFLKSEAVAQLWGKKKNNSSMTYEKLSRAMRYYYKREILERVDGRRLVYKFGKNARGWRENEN
Conditions: protein: recombinant; tags: N-terminal GST; dsDNA, one strand shown. The essentials: as §1

Another experiment has as its target SPI1 (Homo sapiens, UniProt P17947 1-270). Conditions: protein: recombinant; tags: N-terminal GST; dsDNA, one strand shown. The essentials:
as §1

For the next experiment, the target named is SPIB (Homo sapiens, UniProt Q01892 1-262). The conditions noted are these: protein: recombinant; tags: N-terminal GST; dsDNA, one strand shown. The essentials: as §1
SPIB, sequence (Q01892 whole entry): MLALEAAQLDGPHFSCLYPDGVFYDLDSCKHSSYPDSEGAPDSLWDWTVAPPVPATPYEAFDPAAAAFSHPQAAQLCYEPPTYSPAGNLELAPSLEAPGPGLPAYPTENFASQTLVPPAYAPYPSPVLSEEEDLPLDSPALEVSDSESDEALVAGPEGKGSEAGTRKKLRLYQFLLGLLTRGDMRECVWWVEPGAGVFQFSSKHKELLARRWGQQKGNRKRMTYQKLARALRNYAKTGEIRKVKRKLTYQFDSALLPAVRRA
The next experiment has as its target T6, ELK3 (Homo sapiens, UniProt P41970 1-407).
T6 sequence: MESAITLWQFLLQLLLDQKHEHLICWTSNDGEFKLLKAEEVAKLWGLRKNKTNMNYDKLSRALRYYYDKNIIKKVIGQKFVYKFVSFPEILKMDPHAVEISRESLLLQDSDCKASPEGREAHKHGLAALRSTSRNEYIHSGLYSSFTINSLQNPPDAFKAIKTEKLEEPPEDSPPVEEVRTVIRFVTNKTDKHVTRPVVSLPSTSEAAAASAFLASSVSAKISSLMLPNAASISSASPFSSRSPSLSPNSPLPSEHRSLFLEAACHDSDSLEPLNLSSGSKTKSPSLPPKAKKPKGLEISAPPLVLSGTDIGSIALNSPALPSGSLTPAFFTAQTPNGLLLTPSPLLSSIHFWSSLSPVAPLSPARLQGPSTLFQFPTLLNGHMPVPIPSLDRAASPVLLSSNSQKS
Conditions: protein: recombinant; tags: N-terminal GST; dsDNA, one strand shown. The essentials:
as §1

The target in the next experiment is T7, FEV (Homo sapiens, UniProt Q99581 1-238).
T7 sequence: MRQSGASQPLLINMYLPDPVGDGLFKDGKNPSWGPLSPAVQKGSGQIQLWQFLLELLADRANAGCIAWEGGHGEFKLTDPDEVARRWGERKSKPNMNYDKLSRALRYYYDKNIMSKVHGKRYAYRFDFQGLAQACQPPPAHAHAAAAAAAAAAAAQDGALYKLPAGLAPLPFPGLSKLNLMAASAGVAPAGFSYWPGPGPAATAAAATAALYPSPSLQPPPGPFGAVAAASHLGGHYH
Conditions: protein: recombinant; tags: N-terminal GST; dsDNA, one strand shown. The essentials:
as §1

For a further experiment, the target named is ETV5 (Homo sapiens, UniProt P41161 1-510). The conditions noted are these: protein: recombinant; tags: N-terminal GST; dsDNA, one strand shown. A digest of the protocol:
as §1

A further experiment addresses HSF1 (Homo sapiens, UniProt Q00613 1-529). The conditions noted are these: protein: recombinant; tags: N-terminal GST; chain copies: 3; dsDNA, one strand shown. The essentials: as §1
The target of the next experiment is T8, SPIC (Homo sapiens, UniProt Q8N5J4 1-248).
T8 sequence: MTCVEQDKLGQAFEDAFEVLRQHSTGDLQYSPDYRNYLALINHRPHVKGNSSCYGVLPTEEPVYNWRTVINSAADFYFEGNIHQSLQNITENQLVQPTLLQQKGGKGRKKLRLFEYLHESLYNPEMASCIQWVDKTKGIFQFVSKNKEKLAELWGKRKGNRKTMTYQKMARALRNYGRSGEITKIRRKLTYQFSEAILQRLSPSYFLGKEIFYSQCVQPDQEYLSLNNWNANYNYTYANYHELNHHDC
Conditions: protein: recombinant; tags: N-terminal GST; dsDNA, one strand shown. The essentials: as §1

The target of a further experiment is ELF4 (Homo sapiens, UniProt Q99607 1-663). Conditions: protein: recombinant; tags: N-terminal GST; dsDNA, one strand shown. The essentials:
as §1

Another experiment addresses T9, ELK4 (Homo sapiens, UniProt P28324-2 1-405).
T9 sequence: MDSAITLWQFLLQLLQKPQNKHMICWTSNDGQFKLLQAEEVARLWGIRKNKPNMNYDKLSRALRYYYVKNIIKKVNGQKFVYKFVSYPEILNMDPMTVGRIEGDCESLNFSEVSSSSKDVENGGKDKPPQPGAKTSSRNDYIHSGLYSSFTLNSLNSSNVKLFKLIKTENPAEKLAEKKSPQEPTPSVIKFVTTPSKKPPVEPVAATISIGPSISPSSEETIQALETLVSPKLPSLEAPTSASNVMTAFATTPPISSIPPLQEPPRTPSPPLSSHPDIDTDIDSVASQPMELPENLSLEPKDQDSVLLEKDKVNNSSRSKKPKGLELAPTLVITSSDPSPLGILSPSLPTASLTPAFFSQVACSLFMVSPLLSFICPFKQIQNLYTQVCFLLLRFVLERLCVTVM
Conditions: protein: recombinant; tags: N-terminal GST; dsDNA, one strand shown. The essentials:
as §1

The next experiment deals with T10, ETV2 (Homo sapiens, UniProt O00321 1-342).
T10 sequence: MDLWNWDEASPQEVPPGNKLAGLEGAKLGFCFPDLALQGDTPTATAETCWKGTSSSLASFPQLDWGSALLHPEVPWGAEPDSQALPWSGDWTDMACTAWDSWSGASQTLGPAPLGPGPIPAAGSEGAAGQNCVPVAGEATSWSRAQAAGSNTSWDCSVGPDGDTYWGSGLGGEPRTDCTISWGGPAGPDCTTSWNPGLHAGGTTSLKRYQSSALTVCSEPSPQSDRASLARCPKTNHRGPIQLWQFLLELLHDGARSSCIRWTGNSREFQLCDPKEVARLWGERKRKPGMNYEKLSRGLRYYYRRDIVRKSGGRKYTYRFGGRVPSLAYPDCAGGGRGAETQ
Conditions: protein: recombinant; tags: N-terminal GST; dsDNA, one strand shown. A digest of the protocol: as §1

The next experiment concerns the target T11, ELF3 (Homo sapiens, UniProt P78545 1-371).
T11 sequence: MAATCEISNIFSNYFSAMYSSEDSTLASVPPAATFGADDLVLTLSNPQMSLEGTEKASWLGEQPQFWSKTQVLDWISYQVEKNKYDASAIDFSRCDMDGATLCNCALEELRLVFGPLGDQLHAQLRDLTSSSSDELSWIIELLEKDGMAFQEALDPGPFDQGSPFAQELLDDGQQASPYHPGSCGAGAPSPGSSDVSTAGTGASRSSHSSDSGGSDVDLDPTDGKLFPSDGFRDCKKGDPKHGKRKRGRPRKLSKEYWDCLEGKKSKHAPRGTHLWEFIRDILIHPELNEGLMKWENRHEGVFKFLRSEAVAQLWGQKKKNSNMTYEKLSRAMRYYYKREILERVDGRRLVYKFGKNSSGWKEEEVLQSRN
Conditions: protein: recombinant; tags: N-terminal GST; dsDNA, one strand shown. The essentials:
as §1

For a further experiment, the target named is CRX (Homo sapiens, UniProt O43186 1-299). Conditions: protein: recombinant; tags: N-terminal GST; dsDNA, one strand shown. The essentials:
as §1

Another experiment has as its target ETV1 (Homo sapiens, UniProt P50549 1-477). The conditions noted are these: protein: recombinant; tags: N-terminal GST; dsDNA, one strand shown. A digest of the protocol:
as §1

ETV1, sequence (P50549 whole entry): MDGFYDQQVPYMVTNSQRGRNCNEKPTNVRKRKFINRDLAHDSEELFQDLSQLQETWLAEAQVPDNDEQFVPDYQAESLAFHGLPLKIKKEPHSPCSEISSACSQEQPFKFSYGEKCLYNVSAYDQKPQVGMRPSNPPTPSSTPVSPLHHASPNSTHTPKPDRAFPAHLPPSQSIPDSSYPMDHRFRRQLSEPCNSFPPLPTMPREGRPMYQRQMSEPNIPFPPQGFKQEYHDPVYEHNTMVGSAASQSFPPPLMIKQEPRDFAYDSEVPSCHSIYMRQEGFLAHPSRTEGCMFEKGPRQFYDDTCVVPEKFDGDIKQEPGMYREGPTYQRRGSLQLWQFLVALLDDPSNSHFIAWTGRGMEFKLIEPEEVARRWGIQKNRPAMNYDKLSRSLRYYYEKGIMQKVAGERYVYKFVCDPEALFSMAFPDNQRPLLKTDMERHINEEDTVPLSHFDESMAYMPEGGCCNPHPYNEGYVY
CRX, sequence (O43186 whole entry): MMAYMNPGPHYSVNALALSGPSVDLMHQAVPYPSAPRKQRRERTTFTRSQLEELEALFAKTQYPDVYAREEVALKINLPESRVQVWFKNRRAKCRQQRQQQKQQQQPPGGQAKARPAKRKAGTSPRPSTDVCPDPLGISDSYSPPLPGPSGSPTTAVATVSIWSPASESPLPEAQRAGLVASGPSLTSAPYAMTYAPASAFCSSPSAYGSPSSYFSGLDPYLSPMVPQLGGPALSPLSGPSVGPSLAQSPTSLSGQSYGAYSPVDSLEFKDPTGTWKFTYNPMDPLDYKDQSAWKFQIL
ELF4, sequence (Q99607 whole entry): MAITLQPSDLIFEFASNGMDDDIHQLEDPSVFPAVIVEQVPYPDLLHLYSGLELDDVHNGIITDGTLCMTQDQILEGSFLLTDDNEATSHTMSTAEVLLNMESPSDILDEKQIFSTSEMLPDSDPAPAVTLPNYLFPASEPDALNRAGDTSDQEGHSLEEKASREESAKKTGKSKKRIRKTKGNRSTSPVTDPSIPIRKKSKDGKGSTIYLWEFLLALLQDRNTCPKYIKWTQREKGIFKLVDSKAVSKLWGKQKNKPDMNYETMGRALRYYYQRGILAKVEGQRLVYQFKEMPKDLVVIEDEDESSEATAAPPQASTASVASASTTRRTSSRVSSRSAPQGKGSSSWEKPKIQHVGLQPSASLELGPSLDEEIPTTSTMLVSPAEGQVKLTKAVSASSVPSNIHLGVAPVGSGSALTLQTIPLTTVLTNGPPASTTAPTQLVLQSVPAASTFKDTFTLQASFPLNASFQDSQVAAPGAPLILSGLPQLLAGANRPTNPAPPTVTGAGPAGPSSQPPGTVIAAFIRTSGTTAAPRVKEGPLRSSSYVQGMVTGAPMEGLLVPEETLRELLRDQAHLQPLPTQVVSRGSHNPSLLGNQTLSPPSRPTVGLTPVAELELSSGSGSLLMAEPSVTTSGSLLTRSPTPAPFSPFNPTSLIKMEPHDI
ETV5, sequence (P41161 whole entry): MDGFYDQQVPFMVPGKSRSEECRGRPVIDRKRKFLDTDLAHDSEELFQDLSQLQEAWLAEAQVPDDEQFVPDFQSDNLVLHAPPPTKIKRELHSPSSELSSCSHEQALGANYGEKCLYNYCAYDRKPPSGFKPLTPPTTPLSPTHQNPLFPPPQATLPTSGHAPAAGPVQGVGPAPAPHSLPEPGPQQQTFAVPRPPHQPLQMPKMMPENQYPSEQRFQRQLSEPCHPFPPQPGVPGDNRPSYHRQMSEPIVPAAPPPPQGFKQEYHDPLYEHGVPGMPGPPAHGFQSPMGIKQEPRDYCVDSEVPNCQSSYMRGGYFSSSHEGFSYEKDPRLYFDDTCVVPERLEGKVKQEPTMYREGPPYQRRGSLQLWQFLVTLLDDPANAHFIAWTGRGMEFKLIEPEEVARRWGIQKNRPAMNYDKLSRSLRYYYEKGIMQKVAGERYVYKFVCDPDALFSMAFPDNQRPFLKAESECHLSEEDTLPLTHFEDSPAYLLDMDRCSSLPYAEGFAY
HSF1, sequence (Q00613 whole entry): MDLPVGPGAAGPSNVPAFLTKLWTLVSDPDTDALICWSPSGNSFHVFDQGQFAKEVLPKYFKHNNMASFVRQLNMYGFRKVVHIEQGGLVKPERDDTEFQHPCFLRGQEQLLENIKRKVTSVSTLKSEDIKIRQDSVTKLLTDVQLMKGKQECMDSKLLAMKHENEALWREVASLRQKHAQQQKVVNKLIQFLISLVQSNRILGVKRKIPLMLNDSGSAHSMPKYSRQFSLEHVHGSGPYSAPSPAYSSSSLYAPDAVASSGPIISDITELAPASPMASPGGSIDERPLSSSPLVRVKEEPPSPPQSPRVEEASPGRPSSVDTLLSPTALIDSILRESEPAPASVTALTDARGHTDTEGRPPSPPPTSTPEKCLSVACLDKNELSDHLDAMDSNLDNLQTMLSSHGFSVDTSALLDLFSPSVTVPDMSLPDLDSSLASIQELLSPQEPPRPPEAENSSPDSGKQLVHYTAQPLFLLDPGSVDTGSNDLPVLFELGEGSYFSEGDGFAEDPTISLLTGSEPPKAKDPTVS

As for AAAGAA, the binding signal was 1.18 fold enrichment (6-mer frequency, TF over GST control) in the experiment with FLI1; 1.24 fold enrichment (6-mer frequency, TF over GST control) with ELK1; 1.23 fold enrichment (6-mer frequency, TF over GST control) in the experiment with GABPA; 1.27 fold enrichment (6-mer frequency, TF over GST control) in the experiment with ERG; 1.28 fold enrichment (6-mer frequency, TF over GST control) in the experiment with ELF1; 1.32 fold enrichment (6-mer frequency, TF over GST control) in the experiment with EHF. For the same sequence, the binding signal was 1.32 fold enrichment (6-mer frequency, TF over GST control) in the experiment with SPI1; 1.24 fold enrichment (6-mer frequency, TF over GST control) with SPIB; 1.3 fold enrichment (6-mer frequency, TF over GST control) with ELK3; 1.23 fold enrichment (6-mer frequency, TF over GST control) in the experiment with FEV; 1.22 fold enrichment (6-mer frequency, TF over GST control) in the experiment with ETV5; 1.99 fold enrichment (6-mer frequency, TF over GST control) with HSF1. Also, the binding signal was 1.17 fold enrichment (6-mer frequency, TF over GST control) in the experiment with SPIC; 1.29 fold enrichment (6-mer frequency, TF over GST control) with ELF4; 1.32 fold enrichment (6-mer frequency, TF over GST control) with ELK4; 1.25 fold enrichment (6-mer frequency, TF over GST control) in the experiment with ETV2; 1.29 fold enrichment (6-mer frequency, TF over GST control) with ELF3; 1.48 fold enrichment (6-mer frequency, TF over GST control) with CRX. The binding signal with ETV1 is 1.29 fold enrichment (6-mer frequency, TF over GST control).
